Source: PubChem BioAssay (National Center for Advancing Translational Sciences (NCATS))
mIDH1 inhibitor: blocks human mutant IDH1 R132H enzyme. O75874. IDH1-R132H enzyme, NADPH consumption, diaphorase/resazurin fluorescence. Potency, µM (series often up to 76.6 µM), without a hit: at the highest dose activity change, negative = inhibition, usual class: inhibitors. actives 0.093% (n = 390,000). AID 602179; note: potency is the fitted concentration of half-maximal effect; % is set by controls: 0 for no effect and ±100 for the full control effect; nearly all actives have a fitted effect of over 65% in size
Target sequence (O75874 whole entry R132H, stated change not applied): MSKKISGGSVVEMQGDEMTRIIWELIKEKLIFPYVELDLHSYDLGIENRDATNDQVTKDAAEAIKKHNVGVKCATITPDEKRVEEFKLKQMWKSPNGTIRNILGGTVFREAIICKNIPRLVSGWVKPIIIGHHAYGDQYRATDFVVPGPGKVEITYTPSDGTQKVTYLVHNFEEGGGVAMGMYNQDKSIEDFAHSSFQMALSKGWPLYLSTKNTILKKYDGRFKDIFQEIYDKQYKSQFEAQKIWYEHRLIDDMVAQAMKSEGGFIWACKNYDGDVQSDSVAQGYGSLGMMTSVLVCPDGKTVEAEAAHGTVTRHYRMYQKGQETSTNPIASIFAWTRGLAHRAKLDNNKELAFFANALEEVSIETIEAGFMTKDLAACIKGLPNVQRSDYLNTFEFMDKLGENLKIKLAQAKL
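IDH1-R132H (0.5 ug/mL) preincubated 30 min with compound, then NADPH (0.016 mM) and alpha-KG (2 mM) added; 80 min at RT, pH 7.5. Remaining NADPH coupled via diaphorase/resazurin to fluorescence (540/590 nm); concentration-response curves normalized to no-enzyme control.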
RGS4 inhibitor: inhibitors of human regulator of G protein signaling 4. actives 0.039% (n = 390,000). Potency, µM (series often up to 114 µM), for inactives: top-dose activity change, negative = inhibition, most hits filed as inhibitors. P49798. Transcreener GDP fluorescence polarization, RGS4-accelerated GTP hydrolysis. AID 504845; note: potency is the fitted concentration of half-maximal effect; % is set by controls: 0 for no effect and ±100 for the full control effect; nearly all actives have a fitted effect of over 75% in size
Target sequence (P49798 whole entry, looked up): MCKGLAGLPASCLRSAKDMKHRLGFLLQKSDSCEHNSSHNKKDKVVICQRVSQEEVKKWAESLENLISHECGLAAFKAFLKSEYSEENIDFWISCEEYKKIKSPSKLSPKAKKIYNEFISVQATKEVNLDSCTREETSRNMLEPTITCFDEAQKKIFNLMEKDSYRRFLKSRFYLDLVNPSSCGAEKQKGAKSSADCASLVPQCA
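MLSMR compounds (23 nl, pin-transferred) preincubated 10 min at room temperature with a 500nM (2x) first reagent, then RGS4 at 900nM (2x) plus Transcreener GDP mix added; fluorescence polarization (620/688 nm) read before and after 90 min at 30 °C.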
Mito fusion yeast: inhibitors of mitochondrial division or activators of mitochondrial fusion | Potency, µM (series often up to 46.1 µM), for the others: at the highest dose growth rescue (activation), actives largely listed as activators | actives 0.23% (n = 320,000) | S. cerevisiae fusion-defective mutant growth rescue, CellTiterGlo 48 h; note: potency is the fitted concentration of half-maximal effect; % of control where 0% means no effect; nearly all actives have a fitted effect of over 45% in size
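Luminescent cell viability in 1536-well qHTS format served as the measure of rescued growth in ts fusion-mutant S. cerevisiae cultured on non-fermentable YPEG for 48 hours at 37C.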
ClpP mod: qHTS Assay for Activators of ClpP; purified B. subtilis ClpP, FRET peptide cleavage, 20 min; ATP-dependent Clp protease proteolytic subunit (Bacillus subtilis (strain 168)), P80244; actives 1.9% (n = 340,000); Potency, µM (doses to about 57.5 µM), for the others: at the highest dose activity change, negative = active; active = well fitted falling curve with a large enough effect; inconclusive = small, poorly fitted or top-dose-only effect; inactive = no such curve, though single readings can be large or run the other way; note: potency is the fitted concentration of half-maximal effect; the source files actives as falling curves though it sought activators and does not explain the sign; nearly all actives have a fitted effect of over 65% in size
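Purified B. subtilis ClpP, 10 microg/mL final in Tris/HCl pH8 with KCl, BSA, glycerol and Tween-20, cleaved an Abz/nitrotyrosine-quenched decapeptide. Fluorescence (ex 320, em 430) was read at 0 and 20 min at room temperature. Delta was normalized to 5.8 microM ADEP and DMSO/no-enzyme controls.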
ASM inhibitor: human S-ASM enzyme inhibition | P17405 | placental ASM, HMU-PC fluorogenic substrate, 60 min | Potency, µM (doses to about 57.5 µM), for inactives: at the top dose activity change, negative = inhibition, actives largely listed as inhibitors | actives 0.006% (n = 340,000) | AID 504937; note: potency is the fitted concentration of half-maximal effect
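Fluorogenic HMU-PC substrate (9 uM final) is turned over by placental ASM in 60 min at 37 C after a 10 min compound preincubation. Reaction ended by alkaline stop (pH 10), with fluorescence read at 386/447 nm.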
LDHA inh: blocks human lactate dehydrogenase A; actives 0.15% (n = 480,000); activity change, % (values are at about 110 or 230 µM); P00338; purified LDHA, NADH/diaphorase-resazurin fluorescence; stronger effect = lower value; in the data active = activity change below about -30%; inconclusive = mostly about -25% to -30%;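 note: plate controls were DMSO wells for no effect and wells without enzyme for full effect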
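Remaining NADH was detected by diaphorase (0.133 mg/mL) converting 37 µM resazurin to fluorescent resorufin, read at 0 and 20 minutes. The preceding 5-minute room-temperature reaction used 2 nM LDHA, 0.2 mM sodium pyruvate and 0.06 mM NADH at pH 7.4.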
Numbers without * were called inactive; i = inactive; ? = inconclusive; · = no result shown; [ ] = remark or other dose. The sample as a whole holds a higher share of hits than the screen did. Unless noted, calls come from the whole dose curve; as a rule, active = well fitted curve in the direction sought with a large enough effect; inconclusive = small, poorly fitted or top-dose-only effect, or another doubt; inactive = no such curve, though single readings can be large; an effect the other way counts as inactive or inconclusive.

SMILES	mIDH1 inhibitor	RGS4 inhibitor	Mito fusion yeast	ClpP mod	ASM inhibitor	LDHA inh
CCN(C(=O)C(C)S(=O)(=O)Cc1ccc(F)cc1Cl)c1ccccc1 (stereo not drawn)	·	·	·	·	·	-11
O=S(Cc1cccc(C(F)(F)F)c1)Cc1cccc(C(F)(F)F)c1	·	·	·	·	·	1
CCN(CC)c1cc(C)c2cc(NC(=O)/C=C/c3ccc(C)cc3)ccc2n1	22%	0%	·	-3%	·	0
C=CCOc1ccc2c(OC)c3ccoc3nc2c1OC	4%	-7%	12%	22µM*	2%	4
CC(C)C(=O)Nc1ccc2oc(-c3ccc(F)cc3Cl)nc2c1	·	·	·	·	·	-4
CC1CCN(CCOc2ccc(OCc3ccccc3)cc2)CC1	8%	-12%	-1%	3.2µM*	5%	-7
CCCn1nc(C(=O)N(C)CC(=O)Nc2ccc(OCC)c(OCC)c2)c2ccccc2c1=O	3%	-29%	-3%	25µM*	3%	-11
CCOc1ccc(N2CC(C(=O)Nc3ccccn3)CC2=O)cc1 (stereo not drawn)	14%	-18%	-1%	·	1%	0
COc1ccc2oc(C(=O)OCC(=O)NC(C)c3ccccc3)c(C)c2c1 (stereo not drawn)	0%	1%	?	3%	-1%	1
COc1ccc2[nH]c(=O)c(CN(CC3CCCO3)C(=O)Nc3ccccc3OC)cc2c1 (stereo not drawn)	-3%	11%	3%	28µM*	12%	-4
C=CCNc1nc(-c2ccc(S(=O)(=O)N3CCOCC3)cc2)cs1	·	·	·	·	·	8
Cc1oc(C(=O)O)cc1COc1ccc2c3c(c(=O)oc2c1)CCC3	6%	18%	-2%	28µM*	54%	0
CCOc1cc(S(=O)(=O)N2CCC(Cc3ccccc3)CC2)c(OCC)cc1-n1cnnn1	10%	-8%	-6%	14µM*	-3%	-2
Cc1cccc(-n2c(SCN3C(=O)c4ccccc4C3=O)nc3ccccc3c2=O)c1	·	·	18%	·	·	·
O=C(NC(NC(=O)c1ccccc1)c1ccc(Cl)cc1Cl)c1ccccc1	·	·	·	·	·	-4
C[C@@](N)(C(=O)O)[C@@H]1C[C@@H]1C(=O)O	·	24µM*	·	·	·	·
Cc1ccc(-c2cc(C(=O)N3CC(C)OC(C)C3)c3ccccc3n2)o1 (stereo not drawn)	3%	-37%	6%	14µM*	i	-1
CCOC(=O)C(=O)Nc1ccc(C(=O)OCC)cc1	·	·	·	·	·	13
c1ccc(-n2cnc3cc(NCc4cccs4)ccc32)cc1	9%	-8%	1%	?	-3%	4
CCOc1ccc(N(Cc2cc3ccc(C)cc3[nH]c2=O)S(=O)(=O)c2ccccc2)cc1	-6%	-7%	-19%	32µM*	-19%	0
CN1C(CCl)Nc2cc(Cl)c(S(N)(=O)=O)cc2S1(=O)=O (stereo not drawn)	-3%	-8%	·	14µM*	0%	-13
CCOC(=O)CCC(NC(=O)CCCCC(=O)NC(CCC(=O)OCC)C(=O)OCC)C(=O)OCC (stereo not drawn)	0%	-8%	0%	0%	6%	-8
CN(C)c1ccc(N=C=S)cc1	·	·	·	·	·	54
O=C(CN1CCC(C(=O)NCc2ccco2)CC1)NC1CCCC1	·	·	·	·	·	7
O=C(Nc1ccc(F)cc1)N(Cc1cccs1)Cc1cc2cc3c(cc2[nH]c1=O)OCO3	8%	14%	-1%	32µM*	-2%	-5
SMILES	mIDH1 inhibitor	RGS4 inhibitor	Mito fusion yeast	ClpP mod	ASM inhibitor	LDHA inh
O=C(CCC(=O)N(CC(=O)NC1CCCCC1)c1ccc2c(c1)OCCO2)Nc1ccccn1	·	·	22µM*	·	·	·
CCC(=O)N1CCN(c2cc3c(cc2F)c(=O)c(C(=O)O)cn3CC)CC1	9%	-1%	·	·	1%	13
CC(C)NCc1ccc(OCc2ccccc2)cc1	·	·	·	·	·	5
O=C(O)c1ccc(Br)cc1F	·	·	·	·	·	-2
CC(C)C1OC2(C)OC(=N)C1(C#N)C(C#N)(C#N)C2c1ccccc1 (stereo not drawn)	-1%	-52%	0%	1%	i	15
Cc1ccc(C(=O)NC(NC(=S)Nc2ccc(S(N)(=O)=O)cc2)C(Cl)(Cl)Cl)cc1 (stereo not drawn)	-1%	-34%	-3%	-8%	-13%	-34*
Cc1cccc(C)c1Nc1nnc(SCC(=O)c2ccc3c(c2)NC(=O)CO3)s1	4%	-19%	1%	35µM*	0%	0
Clc1ccc(CCNc2ncnc3c2c(-c2ccccc2)cn3-c2ccccc2)cc1	-13%	23%	·	20µM*	·	-2
Cc1c(C)c2ccc(OCC(=O)NCc3ccncc3)cc2oc1=O	·	·	·	·	·	15
O=C(CNc1cccc(S(=O)(=O)N2CCCC2)c1)Nc1cccc(Br)c1	4%	-21%	2%	-1%	-4%	-1
CC(C)(C)OC(=O)[C@H](Cc1ccccc1)NC(=O)c1ncn2c1c(=O)[nH]c1ccc(Br)cc12	0%	·	·	7.9µM*	·	-3
Cc1ccc(C(NC(=O)c2n[nH]c(=O)c3ccccc23)C2CC2)cc1 (stereo not drawn)	·	·	·	·	·	-9
COC(=O)c1ccc(C2c3c(-c4ccccc4O)n[nH]c3C(=O)N2Cc2ccncc2)cc1 (stereo not drawn)	-14%	13%	·	0%	·	5
COc1cccc(OC)c1C(=O)Nn1c(C2CCC2)nc2ccccc2c1=O	10%	-20%	-6%	0%	1%	2
CCCN(CCC)CCNC(=O)CS(=O)Cc1nc(-c2ccc(OC)c(OC)c2)oc1C (stereo not drawn)	-2%	8%	·	32µM*	·	8
CCCCNCCOCCOc1ccc(F)cc1	-2%	21%	-9%	3.2µM*	6%	-15
COc1ccc(CN2CCN(Cc3c[nH]c4ccccc34)CC2)cc1	-1%	7%	-12%	·	-1%	-34*
CCOC(=O)N1CCN(c2nc(-c3cccc(OC)c3)cc(C(F)(F)F)n2)CC1	3%	?	-3%	28µM*	-1%	3
CCOC(=O)c1sc2nc(N3CCOCC3)c3c(c2c1N)CC(C(C)C)OC3 (stereo not drawn)	-12%	-7%	2%	-37%	116%	-12
N#Cc1cccc(NC(=O)c2ccccc2Oc2ccccc2)c1	·	·	·	·	·	9
CC(C)c1ccccc1NC(=O)c1ccc(Cl)cc1F	·	·	·	·	·	-8
Cc1cc(-c2csc(NC(=O)c3cccc(S(=O)(=O)N(C)C)c3)n2)c(C)n1-c1ccccc1	-1%	8%	-6%	14µM*	3%	-8
CCN1C=C(C(=O)OC)C(c2cccc(C)c2)C(C(=O)OC)=C1	0%	-30%	8%	6.3µM*	i	2
Cc1nnc(SCC(=O)Nc2ccc(OC(F)F)c(Cl)c2)n(N)c1=O	11%	-8%	·	1%	-1%	-36*
COc1ccc(NC(=O)c2ccccc2C)c2cccnc12	·	·	·	·	·	46
CC(C)(C)c1cc(C(F)(F)F)c(C#N)c(=O)[nH]1	4%	-19%	-2%	?	74%	-4
